Experimental data taken from PubChem BioAssay AID2098 (Broad Institute, 2009).
The whole screen tested about 300,000 compounds, of which about 2,300 (0.77%) were called active. What follows is part of a selection rich in actives, with near analogues and random picks from the rest. A number with no mark means an inactive call.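 How the source made its calls: active means more than half of replicate wells show activity change below -50%, luminescence cut by over half; inconclusive means some wells, but at most half, below -50%; inactive means no replicate well below -50%.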

Test: blocking HSF1-driven luciferase expression – cell-based, NIH3T3, luminescence, primary screen (AID 2098);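 further: luciferase reports HSF-1 transcriptional activity via heat shock element; 0% = median of DMSO wells and -100% = zero luminescence signal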
Details: NIH3T3-HGL HSE-luciferase, MG132-induced, luminescence 8 h; hits give low values; screened at 7.5 µM (by protocol)

Row | Structure (SMILES) | activity change, negative = inhibition
1 | Cc1cc(=O)oc2cc(NC(=O)C(C)Oc3ccccc3)ccc12 (stereo not drawn) | 1.47%
2 | CN(C)S(=O)(=O)c1cccc(NC(=O)Cc2ccsc2)c1 | 5.64%
3 | COC(=O)c1nc(NC(=O)c2ccc(F)cc2)n[nH]1 | 3%
4 | CCN(CC(=O)NCc1ccco1)S(=O)(=O)c1ccc(F)cc1 | -5.85%
5 | O=C(Nc1cccc(-c2cccc(Cl)c2)c1)C1CCN(C2CCC2)CC1 | -1.45%
6 | Cc1ccc(CN2CCN(c3ccccc3Cl)CC2)o1 | -5.3%
7 | COc1ccc(NC(=O)/C(Cl)=C(/Cl)S(=O)Cc2ccc(C)cc2)cn1 (stereo not drawn) | -94.7% (active)
8 | COc1cc(SC)ccc1C(=O)Nc1cc(C)ccn1 | 28.6%
9 | Oc1c(C(c2ccccn2)N2CCOCC2)ccc2cccnc12 (stereo not drawn) | 39.3%
10 | Cc1ccc(C(=O)CN2C(=O)NC3(CCc4ccccc43)C2=O)c(C)c1 (stereo not drawn) | 6.44%
11 | CC(C)C(=O)N1c2ccccc2NC2=C(C(=O)CCC2)C1c1ccc(N(C)C)cc1 (stereo not drawn) | -60.9% (active)
12 | COC(=O)c1nc2n(n1)C(c1ccc([N+](=O)[O-])cc1)C(C(=O)Nc1ccc(Cl)cc1)=C(C)N2 (stereo not drawn) | -14.3%
13 | Cc1nn(C)c(C)c1NS(=O)(=O)c1ccc(OC(F)(F)F)cc1 | -8.93%
14 | O=C(c1ccccc1)c1ccc(OCC(O)CN2CCCC2)cc1 (stereo not drawn) | -61.3% (active)
15 | COc1ccc(S(=O)(=O)N2CCCC2CNC(=O)C(=O)NC2CC2)cc1 (stereo not drawn) | -3.82%
16 | O=C(CSc1ncccn1)NCCc1ccccc1 | -68.6% (active)
17 | O=C(CSc1ncccn1)NC(=O)NCc1ccccc1 | 2.98%
18 | COC(=O)CCCC1=CC2=CC(=O)C(C)(OC(=O)c3cccs3)C(=O)C2=CN1c1cccc(C#N)c1 (stereo not drawn) | 0.873%
19 | Cc1ccc(NC(=O)CSc2nc(=O)n(CCN(C)C)c3c2CCCC3)c(C)c1 | -5.63%
20 | Cc1nc(-c2ccc(F)cc2)c(CC(=O)Nc2cccc(S(=O)(=O)N3CCOCC3)c2)s1 | 4.76%
21 | CCOC(=O)C1=C(c2ccc(OC)cc2)C(=O)c2ccccc2C1=O | 31.1%
22 | O=C(NCCCN1CCCC1=O)c1ccc(S(=O)(=O)Nc2ccccc2)cc1 | 4.74%

Row | Structure (SMILES) | activity change, negative = inhibition
23 | COC(=O)c1nc(NC(=O)c2ccc(Cl)cc2)n[nH]1 | -3.56%
24 | Cc1cc(C(=O)CSc2nc(N)cc(=O)[nH]2)c(C)n1Cc1ccco1 | -33.6%
25 | CCN(C(=O)CSc1nnc(-c2ccncc2)o1)c1ccccc1 | -5.45%
26 | C=CCOC(=O)C1=C[C@H](c2ccc(Br)cc2)C[C@H](OCCCCO)O1 | -3.77%
27 | O=C(NCCS(=O)(=O)NCc1ccc(Cl)cc1)c1ccccc1 | 2.35%
28 | Cc1ccsc1C(=O)OCC(=O)c1cc(C)n(CC2CCCO2)c1C (stereo not drawn) | -88.5% (active)
29 | O=C(O)c1ccc2c(c1)C(=O)N(NC(=O)c1ccc(O)cc1)C2=O | 0.898%
30 | COc1ccc(CNC(=O)C2CCCC2)cc1 | -0.797%
31 | O=C(c1noc2c1CCCC2)N1CCc2ccccc2C1 | 12.4%
32 | O=C(O)c1cccc(NC(=O)c2cc(-c3cccc(Cl)c3)nc3ccccc23)c1 | -10.6%
33 | Cc1nc2ccc(C(=O)N(C)CC3CCCN(CCc4ccc(Cl)cc4)C3)cc2[nH]1 (stereo not drawn) | -3.74%
34 | Cc1ccc(NC(=O)NCC(c2cccnc2)N2CCOCC2)cc1 (stereo not drawn) | -69.8% (active)
35 | COC(=O)/C=C\C(=O)Nc1cccc([N+](=O)[O-])c1 | -76.8% (active)
36 | Cc1cccc(-n2ncc(Cl)c(Cl)c2=O)c1 | -95.3% (active)
37 | COc1ccc(C2=NN(C(=O)CSc3nc(=O)n4ccc(C)cc4n3)C(c3ccc(C)cc3)C2)cc1 (stereo not drawn) | 11.2%
38 | COc1ccc(Br)cc1/C=N/NC(=O)c1cccc(S(=O)(=O)N2CCOCC2)c1 | -2.38%
39 | Cc1ccc(C)c(NC(=S)NCC(c2cccnc2)N2CCOCC2)c1 (stereo not drawn) | -6.11%
40 | COc1ccc(Sc2nc(-c3ccccc3)ncc2OC)cc1 | -4.54%
41 | N#CC1=C(N)Oc2[nH]c(=S)[nH]c(=O)c2C12C(=O)Nc1ccccc12 (stereo not drawn) | -4.51%
42 | CC(=O)N[C@H]1[C@H]([C@H](O)[C@H](O)CO)OC(C(=O)O)=C[C@@H]1O | -3.57%
43 | COc1ccc(Nc2cc(Cl)ccc2C(=O)O)cn1 | 0.861%
44 | Cc1sc(NC(=O)c2ccc3ncsc3c2)c(C(N)=O)c1C | 18.5%

Row | Structure (SMILES) | activity change, negative = inhibition
45 | O=C(COc1ccccc1F)Nc1nc(-c2ccccn2)cs1 | -13.1%
46 | O=C(COC(=O)c1cnccn1)Nc1ccc(Cl)cc1C(F)(F)F | -5.67%
47 | Cc1ccc(S(=O)(=O)CC(=O)Nc2nnc(C)s2)cc1 | -2.63%
48 | COc1cccc(N2CC(NS(=O)(=O)c3ccc(Cl)cc3)CC2=O)c1 (stereo not drawn) | 8.69%
49 | COc1ccc(Oc2c(Cl)cnn(-c3ccccc3)c2=O)cc1 | -5.38%
50 | COc1ccc(CCNC(=S)N2CCN(S(=O)(=O)c3ccc(F)cc3)CC2)cc1 | -3.63%
51 | COc1ccc(NC(=O)c2cc(-c3ccc(C)o3)nc3ccccc23)cc1 | 8.98%
52 | COc1cccc(CN(C)CC(=O)NCc2ccccc2Cl)c1OC | -1.39%
53 | CN(c1ccc2nc3ccccc3c(=O)n2n1)C1CCCCC1 | -86.8% (active)
54 | Cn1cccc1C(=O)OCC(=O)c1ccc(Br)s1 | -97.9%
55 | O=C1CCc2cc(S(=O)(=O)Nc3ccc(C(F)(F)F)cc3)cc3c2N1CC3 | -0.158%
56 | COc1ccccc1C(=O)NCCC(=O)NC(C)CCc1ccccc1 (stereo not drawn) | 1.3%
57 | Cc1ccc(S(=O)(=O)N2CCN(C(=O)c3ccc(-n4cncn4)c([N+](=O)[O-])c3)CC2)cc1 | -4.92%
58 | COc1ccc(C2/C=C\CN(S(=O)(=O)c3cccs3)CC(=O)N2Cc2ccc(F)cc2)cc1 (stereo not drawn) | 3.97%
59 | COc1ccc(S(=O)(=O)N2CCCCC2)cc1NC(=O)c1cc([N+](=O)[O-])ccc1N1CCOCC1 | -3.7%
60 | COc1ccc(S(=O)(=O)NC(C)C(=O)Nc2cccc([N+](=O)[O-])c2)cc1 (stereo not drawn) | -3.53%
61 | COc1ccccc1OCCCC(=O)Nc1ccc2c(c1)OCCO2 | 1.02%
62 | O=C(Nc1cccnc1)c1ccc(Cl)c([N+](=O)[O-])c1 | -4.95%
63 | CCCc1nc(-c2ccccc2O)n(-c2ccccc2)n1 | -81.9% (active)
64 | CCOC(=O)N1CCN(C(=O)c2ccccc2SCC(=O)NCC2CCCCC2)CC1 | 6.98%
65 | CN(C(=O)COC(=O)c1ccc(Br)o1)c1c(N)n(Cc2ccccc2)c(=O)[nH]c1=O | -3.83%
66 | CSC1=N/C(=C\C=C\c2cccs2)C(=O)S1 | -67.1% (active)

Row | Structure (SMILES) | activity change, negative = inhibition
67 | O=C(COC(=O)c1cccc(Cl)c1)Nc1ccc2[nH]c(=O)[nH]c2c1 | -4.05%
68 | O=C(NCc1ccccc1)c1onc(CSc2ccncc2)c1C(=O)NCc1ccccc1 | -22.7%
69 | CCOc1ccc(S(=O)(=O)NCCC(=O)N2CCCCCCC2)cc1 | 1.97%
70 | COc1ccc(Cl)cc1C=CC=Nc1ccc(S(N)(=O)=O)cc1 | -18.4%
71 | CC(=O)NC1CCN(CC(=O)Nc2nccs2)CC1 | 0.912%
72 | Cc1ccnc(NS(=O)(=O)c2ccc(NC(=O)c3oc4ccccc4c3C)cc2)n1 | -1.33%
73 | O=C(CN(c1cc(C(F)(F)F)ccc1Cl)S(=O)(=O)c1ccccc1)NCc1cccnc1 | 6.77%
74 | Cc1sc2nc(CSCC(=O)NC3CCCCC3)[nH]c(=O)c2c1C | 16.5%
75 | O=C(NCc1ccccc1Cl)C1CCN(c2ncnc3c2nc2n3CCCCC2)CC1 | -6.69%
76 | Cc1nccn1CC(=O)N/N=C/c1ccc(O)c(O)c1 | 2.17%
77 | NS(=O)(=O)c1ccc(CCNc2nc(C(F)(F)F)nc3ccccc23)cc1 | -2.88%
78 | COC(=O)C1=C(C)Nc2ncnn2C1c1ccco1 (stereo not drawn) | 0.145%
79 | CN(/N=C/c1ccccc1)C(=S)c1ccccc1 | -0.878%
80 | COc1ccc(OCc2cccc(C(=O)N3CCCC3)c2)cc1 | -11%
81 | COc1ccc(C(=O)Nc2cccc(NC(=O)c3ccc(OC)cc3OC)n2)c(OC)c1 | -27.9%
82 | Cn1c(=N)n(CC(O)c2ccccc2)c2ccccc21 (stereo not drawn) | -64.8% (active)
83 | O=C(COC(=O)Cn1[nH]c(=O)c2ccccc2c1=O)Nc1c(Cl)cccc1C(F)(F)F | -1.35%
84 | Cc1cccc(N2CCN(C(c3ccccc3)c3nnnn3CC3CCCO3)CC2)c1C (stereo not drawn) | -61% (active)
85 | CCC(C)(NC(=O)c1ccccn1)C(=O)NC1CCCCC1 (stereo not drawn) | -54.6% (active)
86 | Cc1nn(C)c(Cl)c1CN1CCC(n2nccc2NC(=O)C2CCCC2)CC1 | -53.5% (active)
87 | COC(=O)Cc1[nH]n(-c2nc3ccccc3s2)c(=O)c1C(C)=Nc1ccc(OC)cc1 | -58.9% (active)
88 | O=C(CCN1C(=O)C2CCCCC2C1=O)Nc1ccc(OC(F)F)cc1 (stereo not drawn) | 5.73%
